Hits are enriched below; roughly 18% of the tested compounds scored in any of these assays.
TDP1 cell CPT – qHTS for Inhibitors of human tyrosyl-DNA phosphodiesterase 1 (TDP1): qHTS in cells in presence of CPT | chicken DT40 Tdp1-/-;hTDP1 cells + 20 nM CPT, ATP luminescence, 48 h | Potency, µM (titrated, usually from 46.2 µM), inactives show top-dose activity change, negative = growth inhibition, most hits filed as inhibitors | hit rate 12% among 420,000 | AID 686979, 2013; note: potency is the fitted concentration of half-maximal effect; % is set by controls: 0 for no effect and ±100 for the full control effect; nearly all actives have a fitted effect of over 55% in size
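Chicken DT40 Tdp1-/- cells stably complemented with human TDP1 were seeded at 400 cells/well in medium containing 20 nM camptothecin, exposed to pin-transferred compounds, and grown at 37 °C for at least 48 hr. Viability was read as ATP luminescence.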
TDP1 inh – qHTS Assay for Inhibitors of Tyrosyl-DNA Phosphodiesterase (TDP1) | recombinant TDP1, AlphaScreen DNA substrate cleavage | Potency, µM (highest dose often 130 µM), inactives show at the top dose activity change, negative = inhibition, hits mostly inhibitors | hit rate 0.28% among 350,000 | AID 485290, 2010; note: potency is the fitted concentration of half-maximal effect; % is set by controls: 0 for no effect and ±100 for the full control effect; nearly all actives have a fitted effect of over 40% in size
Target sequence (Q9NUW8 whole entry, looked up): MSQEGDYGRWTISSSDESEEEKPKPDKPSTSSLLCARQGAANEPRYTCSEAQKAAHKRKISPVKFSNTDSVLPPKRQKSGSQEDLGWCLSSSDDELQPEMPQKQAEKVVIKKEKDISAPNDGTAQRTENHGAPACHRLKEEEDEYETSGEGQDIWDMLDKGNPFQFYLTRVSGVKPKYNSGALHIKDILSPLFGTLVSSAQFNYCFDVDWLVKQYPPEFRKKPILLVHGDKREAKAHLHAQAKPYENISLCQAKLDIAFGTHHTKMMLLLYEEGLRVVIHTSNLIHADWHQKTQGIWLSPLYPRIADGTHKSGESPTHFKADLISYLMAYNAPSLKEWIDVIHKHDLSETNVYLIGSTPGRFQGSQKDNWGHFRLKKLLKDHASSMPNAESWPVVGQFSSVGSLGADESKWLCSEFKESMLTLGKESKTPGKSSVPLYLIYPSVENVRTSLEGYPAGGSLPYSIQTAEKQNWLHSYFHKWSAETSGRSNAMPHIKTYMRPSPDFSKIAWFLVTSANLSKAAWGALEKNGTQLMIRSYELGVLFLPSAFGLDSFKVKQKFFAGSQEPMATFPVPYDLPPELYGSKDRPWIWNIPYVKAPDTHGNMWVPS
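Here, a 5' biotin and 3' phosphotyrosine-FITC DNA oligonucleotide reports Tdp1 activity: intact substrate bridges AlphaScreen beads, while cleavage leaves a 3' phosphate and drops signal. All incubations at room temperature.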
IL1B secr inh – qHTS for Inhibitors of Inflammasome Signaling: IL-1-beta AlphaLISA Primary Screen. THP-1 LPS/ATP IL-1B secretion, AlphaLISA, 16 h; hits give low values. activity change, % at 57.5 µM. hit rate 4.7% among 360,000. AID 743279, 2014; in the data active = activity change below about -50%; inconclusive = mostly about -30% to -49%; note: % is set by controls: 0 for no effect and ±100 for the full control effect
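Secreted IL-1B measured by AlphaLISA bead assay after 16 h compound exposure of THP-1 cells; compounds (final up to 57.5 uM) added 1 h before LPS (250 ng/mL) and ATP (1.25 mM) stimulation; lower signal means less secretion.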
TGFb SMAD3 inh – qHTS for Inhibitors of TGF-b. HepG2 CAGA-GFP TGF-b/SMAD3 reporter, GFP fluorescence, 18 h; TGF-beta stimulated, 500 pg/mL final. Potency, µM (highest dose often 46.1 µM), without a hit: at the top dose activity, negative = inhibition, actives largely listed as inhibitors. hit rate 1.2% among 410,000. AID 588855, 2011; note: potency is the fitted concentration of half-maximal effect; % is set by controls: 0 for no effect and ±100 for the full control effect; nearly all actives have a fitted effect of over 65% in size
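GFP signal (ex488/em500-530) from TGF-beta-stimulated HEPG2 CAGA-GFP cells, 500 pg/mL final, 18 h at 37 degrees C in DMEM plus 1% FBS, normalized to unstimulated and DMSO-stimulated controls.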
HepG2 tox – qHTS for Inhibitors of TGF-b: Cytotox Counterscreen; HepG2 CAGA-GFP viability, ATP luminescence, 18 h; Potency, µM (doses to about 46.1 µM), without a hit: at the highest dose activity change, negative = cytotoxicity, most hits filed as cytotoxic; hit rate 0.76% among 410,000; note: potency is the fitted concentration of half-maximal effect
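HepG2 CAGA-GFP cells (1000/well, DMEM with 1% FBS) received compound, then TGF-beta at 500 pg/mL final, and were incubated 18 hours at 37 degrees C. Viability was read by CellTiter-Glo luminescence. Media-only wells were set as complete cell-killing and DMSO as no toxicity.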
TDP1 cell noCPT – qHTS for Inhibitors of human tyrosyl-DNA phosphodiesterase 1 (TDP1): qHTS in cells in absence of CPT. DT40 Tdp1-/- hTDP1 cells, no CPT, ATP luminescence, 48 h. Potency, µM (series often up to 46.2 µM), without a hit: at the highest dose activity change, negative = growth inhibition, hits mostly inhibitors. hit rate 15% among 420,000. AID 686978, 2013; note: potency is the fitted concentration of half-maximal effect; % is set by controls: 0 for no effect and ±100 for the full control effect; nearly all actives have a fitted effect of over 55% in size
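Compound effects on proliferation are scored in DT40 Tdp1-/-;hTDP1 cells in the absence of CPT. ATP levels (CellTiter-Glo luminescence) are recorded after a ≥48 hr, 37 °C incubation.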
* = called active by the depositor; i = inactive; ? = inconclusive; . = no result shown; [ ] = dose if it differs, or a comment. Unless noted, calls come from the whole dose curve; as a rule, active = well fitted curve in the direction sought with a large enough effect; inconclusive = small, poorly fitted or top-dose-only effect, or another doubt; inactive = no such curve, though single readings can be large; an effect the other way counts as inactive or inconclusive.

SMILES | TDP1 cell CPT | TDP1 inh | IL1B secr inh | TGFb SMAD3 inh | HepG2 tox | TDP1 cell noCPT
CCOc1cnn(-c2ccccc2)c(=O)c1Cl | ? | . | ? | 0% | -11% | 16µM*
Cc1ncc2c(c1CNC(=O)c1cncs1)CCN(C(=O)c1cccc(-c3cccc(F)c3)c1)C2 | 0% | . | . | . | . | -19%
O=C(NCCCn1ccnc1)c1nn2c(C(F)(F)F)cc(-c3ccc(Br)cc3)nc2c1Cl | 23µM* | 0% | -52* | 18% | 5.6µM* | 16µM*
NN=C1c2ccccc2-c2ccc(N)cc21 | ? | . | -1 | 4% | -14% | ?
CC(C)C[C@@]12C(=O)N(c3cccc(F)c3)C(=O)N1[C@H](c1ccc(Br)cc1)[C@@H]1C(=O)N(C(C)(C)C)C(=O)[C@@H]12 | ? | 0% | -2 | 0% | -11% | 21µM*
CCc1ccc(-n2c(=O)c3cccnc3n2CC(=O)N(CC)c2cccc(C)c2)cc1 | 23µM* | 0% | . | ? | -98% | 13µM*
Cc1cc(C)n(CC(O)COc2ccccc2Br)n1 (configuration not stated) | -8% | 1% | -12 | 13% | 2% | -22%
CCC[C@@H]1O[C@@H]2C[C@@H]3[C@H]4CCC5=CC(=O)C=C[C@@]5(C)[C@H]4[C@H](O)C[C@@]3(C)[C@@]2(C(=O)CO)O1 | . | 7%[56.1 µM] | . | . | . | .
O=C(N/N=C/c1c[nH]c2ccc(Br)cc12)c1ccncc1 | ? | 89µM* | -17 | -4% | -25% | ?
Cc1ccc(-c2nnn3c2nc(NCCc2ccc(Cl)cc2)c2ccccc23)cc1 | 4% | 9% | . | -18% | 3% | -16%
O=C(O)c1ccc(C2NCC(c3ccccc3Cl)c3c2[nH]c2ccccc32)cc1 (configuration not stated) | 4% | 8% | 31 | 2% | 1% | 16%
COc1c(C)cc(C(O)c2ncc(-c3cccc4ccccc34)[nH]2)cc1C (configuration not stated) | 21µM* | . | 59 | ? | -45% | 18µM*
COC(=O)c1c(-c2ccc(OC)cc2)sc2ccccc12 | . | 20µM* | . | . | . | .
O=C(Nc1cccc(C(F)(F)F)c1)C1CCN(S(=O)(=O)c2cccnc2)CC1 | ? | 0% | 9 | 1% | -14% | 21µM*
CCCc1ccc(C(O)c2ncc(-c3ccc(OC)cc3)[nH]2)cc1 (configuration not stated) | ? | . | -10 | 2% | -8% | ?
COc1ccc(OC)c(NC(=O)c2cc3c(s2)-c2ccccc2SC3)c1 | ? | 0% | . | . | -5% | ?
Cc1ccc(C(O)(c2ccccc2)c2ccccc2C(C)N(C)C)c(C)c1 (configuration not stated) | ? | 2% | -68* | ? | -24% | 18µM*
CC(C)(C)C(=O)N1CCN(c2nc3ccc(Br)cc3s2)CC1 | 16µM* | -5% | -2 | -15% | 0% | 16µM*
CNC(=S)N/N=C(\C)c1cccc([N+](=O)[O-])c1 | 1.3µM* | 3% | -16 | -7% | -3% | 2.9µM*
CC(c1cccs1)N(Cc1ccco1)C(=S)Nc1ccccc1Cl (configuration not stated) | -5% | 0% | -13 | -21% | -9% | -8%
S=C1Cc2ccccc2C(c2ccc(Cl)cc2)N1 (configuration not stated) | ? | . | 30 | 0% | 3% | 23µM*
Cc1ccc(NC(=O)Cn2nc(C(F)(F)F)c3c2CCCC3)cc1C | ? | 3% | . | ? | -30% | -22%
CCN(Cc1ccc(OC)c(F)c1)C(=O)C1CCCO1 (configuration not stated) | 2% | 3% | 16 | 0% | -2% | 0%
CC(=O)N1c2ccc(S(=O)(=O)N3CCC(C(=O)Nc4cccc(F)c4)CC3)cc2CC1C (configuration not stated) | 16µM* | 2% | -1 | 2% | -16% | ?
CCOC(=O)c1c(C)oc2c1c(C=NCCO)c(O)c1ccccc12 | -69% | 3% | -112* | ? | -35% | ?
SMILES | TDP1 cell CPT | TDP1 inh | IL1B secr inh | TGFb SMAD3 inh | HepG2 tox | TDP1 cell noCPT
COc1ccccc1NC(=O)C(Sc1ccccc1)c1ccccc1 (configuration not stated) | 21µM* | ? | 17 | -1% | -22% | ?
CC1(C(=O)NS(=O)(=O)c2ccc(C#N)cc2)CCN1C(=O)Cc1ccc(Cl)cc1Cl (configuration not stated) | 8% | . | -3 | 10% | 5% | -2%
COc1ccc2c(c1)cc1c(=O)n(CC(=O)NCCCc3ccccc3)nc(C)n12 | -2% | 4% | . | 0% | 1% | -2%
COc1cc(NC(=O)CN(c2ccc(C)cc2)S(=O)(=O)c2c(C)noc2C)cc(OC)c1 | 18µM* | 8% | ? | ? | -19% | 7.3µM*
COc1ccc([C@@H]2[C@@H]3C(=O)N(C(C)(C)C)C(=O)[C@@H]3[C@]3(Cc4ccc(Cl)cc4)C(=O)N(c4ccc(C)cc4)C(=O)N23)cc1 | -3% | 0% | -4 | ? | 1% | -22%
CCOc1ccc(NC(=O)COC(=O)c2ccccc2OCC(=O)N(C)C)cc1 | -16% | . | . | 0% | -3% | -13%
Cc1cc(C)c2nc(N3CCN(C(=O)c4ccco4)CC3)sc2c1 | -3% | -5% | -29 | -17% | 3% | -3%
CS(=O)(=O)N(CC(=O)NCc1ccccn1)Cc1ccc(Cl)cc1 | -2% | 0% | -2 | 6% | -45% | -26%
COc1ccccc1CN1CCC(n2nccc2NC(=O)CCOc2ccccc2)CC1 | -51% | 5% | i | -14% | -9% | ?
Cc1ccc2cc(CCNC(=O)c3cccs3)c(=O)[nH]c2c1C | 23µM* | 4% | -20 | 11% | 3% | ?
CCc1ccc(-c2nc(CSCC(=O)NCc3ccccc3OC)c(C)o2)cc1 | 21µM* | 6% | . | -16% | -17% | 16µM*
